In this assay the test system is Jar. In words: Confirmatory qHTS for gynecologic anti-cancer compounds from libraries of approved drugs and bioactive compounds. Note: nearly all actives have a fitted effect of over 55% in size. Conditions: gynecologic cancer cell panel viability, ATPlite luminescence, 48 h; series mostly up to 57.6 µM. An outline of the steps: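 Viability is measured as ATP-dependent luciferase light using ATPlite, read 15 min after reagent addition at room temperature. Compounds, in DMSO, span 57.5 uM down to 0.977 nM over 11 threefold steps for 48 h.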
On the technique in general: qHTS replaces the single test concentration by a dilution series.

Records with an inconclusive call do not appear. Where a call stands in place of a potency, no number is given. Active and inactive are the calls of the source. Calls come from the whole dose curve; as a rule, active = well fitted cell-killing curve with a large enough effect; inconclusive = small, poorly fitted or top-dose-only effect, or effect the other way; inactive = no such curve, though single readings can be large or run the other way.
Potency is the fitted concentration of half-maximal effect.

As to `CCNC(=O)C[C@@H]1N=C(c2ccc(Cl)cc2)c2cc(OC)ccc2-n2c(C)nnc21`, the Potency entry is “inactive”.
Consider `C[C@H]1CCC/C=C/C2C[C@H](O)C[C@H]2[C@H](O)/C=C/C(=O)O1` (some centres not stated), for which the Potency was 432 nM (active).
Turning to `C=C(C)[C@H]1Cc2c(ccc3c2O[C@@H]2COc4cc(OC)c(OC)cc4[C@@H]2C3=O)O1`, the Potency was 34.3 nM (active).
Then `C[C@]12CC[C@H]3[C@@H](CCC4=CC(=O)CC[C@@H]43)[C@@H]1CC[C@@H]2OC(=O)CCc1ccccc1`, with “inactive”; and `Cc1sc2c(c1C)C(c1ccc(Cl)cc1)=NC(CC(=O)OC(C)(C)C)c1nnc(C)n1-2` (configuration not stated), with 5440 nM (active); and `O=C(O)Cc1ccccc1`, with “inactive”.
To `CCC(=O)O[C@H]1CC[C@H]2[C@@H]3CCC4=CC(=O)CC[C@]4(C)[C@H]3CC[C@]12C` belongs “inactive”.

The values above are taken from PubChem BioAssay AID1345085 (National Center for Advancing Translational Sciences (NCATS), 2018).
